Data on 31 compounds can be found in PubChem BioAssay (Tox21).

Inconclusive results are not listed. Active and inactive are the calls of the source. The call rests on the fitted dose curve; in most records, active means well fitted cell-killing curve with a large enough effect in the repeat runs; inconclusive means weak or mixed curves, or effect the other way; inactive means flat fitted curve, though single readings scatter.
On the % scale 0 is the no-effect control and ±100 the full control effect.

The nature of the assay: qHTS RealTime-Glo MT Cell Viability Assay in HEK293 cells - 0 hour (AID 1224880). Further: top concentration of the series differs between compounds; nearly all actives have a fitted effect of over 45% in size. The note with it: RealTime-Glo luminescence; series mostly up to 76.8 µM; activity change, negative = cytotoxicity: at the top concentration. The gist of the method: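 HEK293 cells mixed with RealTime-Glo reagents (NanoLuc plus cell-permeant prosubstrate) at 600 cells/well, preincubated 5 h at 37 C/5% CO2, then given 23 nL compound in DMSO. Nonlytic luminescence from viable cells was read at 0, 8, 16, 24, 32 and 40 h.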
In general terms: qHTS replaces the single test concentration by a dilution series.
Turning to `C1CCC(C2CCCCC2)CC1`, the “activity change, negative = cytotoxicity” value is 4.17% (inactive). For `COc1cc(OC)nc(NC(=O)NS(=O)(=O)c2ncccc2C(=O)N(C)C)n1`, the “activity change, negative = cytotoxicity” value was 5.31% (inactive). The result for `CCOC(=O)NC(=S)Nc1ccccc1NC(=S)NC(=O)OCC` reads -1.9% (inactive); that for `CCOP(=S)(OCC)SCSc1ccc(Cl)cc1`, 4.7% (inactive); that for `C[C@@H]1CN(C2CCC(C#N)(c3ccc(F)cc3)CC2)CC[C@]1(C(=O)O)c1ccccc1` (stereo partly specified), 5.74% [at 35.3 µM] (inactive). To `O=C(O)c1ccc2[nH]cc(CCCCN3CC=C(c4ccccc4)CC3)c2c1` belongs -3.28% [at 35.3 µM] (inactive). For the compound `N#CCCC#N`, the “activity change, negative = cytotoxicity” value was -0.47% (inactive).

For `Nc1n[nH]c(N)n1`, the “activity change, negative = cytotoxicity” value is 12.8% (inactive).

Regarding `CCNc1nc(NC(C)C)nc(OC)n1`, the “activity change, negative = cytotoxicity” value is -11.4% (inactive).

Turning to `CCCCC(=O)Cl`, the “activity change, negative = cytotoxicity” value was -1.85% (inactive).

Regarding `CCN(CC)CCOC(=O)C(C)(c1ccccc1)c1ccccc1`, the “activity change, negative = cytotoxicity” value is 5.02% [at 35.3 µM] (inactive).

In the case of `CCC(=O)c1ccccc1`, the “activity change, negative = cytotoxicity” value was -9.27% (inactive). The result for `N#CC(O)c1ccccc1` (stereo unspecified) reads 4.47% (inactive); that for `O=C1OC(=O)C2C1C1(Cl)C(Cl)=C(Cl)C2(Cl)C1(Cl)Cl` (stereo unspecified), -13.6% (inactive); that for `CC(C)NCC(O)c1ccc(N)c(C#N)c1` (stereo unspecified), 0.423% [at 35.3 µM] (inactive). Consider `CN(N=O)C(N)=O`, for which the “activity change, negative = cytotoxicity” value was -9.86% (inactive). Consider `CS(=O)(=O)c1cc(C(F)(F)F)ccc1C(=O)c1cnoc1C1CC1`, for which the “activity change, negative = cytotoxicity” value was -21.8% (inactive). With `O=S(=O)(O)C(F)(F)C(F)(F)C(F)(F)C(F)(F)C(F)(F)C(F)(F)F`, the “activity change, negative = cytotoxicity” value is -12.1% (inactive). Regarding `CN(C)CCc1ccc(O)cc1`, the “activity change, negative = cytotoxicity” value is -2.75% [at 35.3 µM] (inactive). In the case of `CC(Oc1ccc(Oc2ncc(C(F)(F)F)cc2Cl)cc1)C(=O)O` (stereo unspecified), the “activity change, negative = cytotoxicity” value was -0.717% (inactive). In the case of `COc1cc2c(cc1OC)[C@@]13CCN4CC5=CCO[C@H]6CC(=O)N2[C@H]1[C@H]6[C@H]5C[C@H]43`, the “activity change, negative = cytotoxicity” value was 2.13% (inactive). For `CCC/C(=N\OCC)C1=C(O)CC(CC(C)SCC)CC1=O` (stereo unspecified), the “activity change, negative = cytotoxicity” value was -1.86% (inactive).

As to `CCOC(=O)/C=C(C)/C=C/C[C@@H](C)CCCC(C)C`, the “activity change, negative = cytotoxicity” value was -0.581% (inactive). In the case of `COc1cccc(C(=O)NN(C(=O)c2cc(C)cc(C)c2)C(C)(C)C)c1C`, the “activity change, negative = cytotoxicity” value was -9.48% (inactive).

Take `O=[N+]([O-])c1cccc(O)c1`: the “activity change, negative = cytotoxicity” value is 19.5% (inactive). Take `COc1cc(C[C@@H](C)N)c(OC)cc1C`: the “activity change, negative = cytotoxicity” value is 14.8% (inactive).

As to `CC(C)(C)C(=O)C(Oc1ccc(Cl)cc1)n1cncn1` (stereo unspecified), the “activity change, negative = cytotoxicity” value was -1.25% (inactive). The result for `OC(Cn1cncn1)(c1ccc(F)cc1)c1ccccc1F` (stereo unspecified) reads 22.9% (inactive); that for `CC(C=O)Cc1ccc2c(c1)OCO2` (stereo unspecified), -0.28% (inactive); that for `COc1cc(OC)nc(Sc2cccc(Cl)c2C(=O)O)n1`, 0.834% (inactive). Consider `CCOP(=S)(OCC)Oc1ncn(-c2ccccc2)n1`, for which the “activity change, negative = cytotoxicity” value is 9.04% (inactive).
